An excerpt weighted towards active compounds, which were near 6.7% of everything screened.
Pf Dd2 inh: P. falciparum Dd2 growth inhibitors, primary screen, SYBR Green fluorescence, single dose replicates. activity change, % at 10 µM. 72 h; hits give low values. 94,000 tested, 2.3% active; in the data active means activity change below about -80%; inconclusive means no clear call, values can overlap the other calls
T cruzi growth-1: T. cruzi intracellular proliferation inhibitors, primary screen, cell-based, beta-gal Tulahuen parasites, NIH3T3 host, luminescence | T. cruzi beta-gal in NIH3T3, GalScreen luminescence, 90 h | inhibition, % at 8.34 µM | 77,000 tested, 5.9% active | AID 624255, 2012;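 active means mean inhibition above about 93%, with at least 55% of replicates each passing it, limit read from the data, passing the limit was not always enough; inconclusive means only one of those two conditions holds; inactive means neither condition holds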
C diff growth: C. difficile growth inhibitors, primary screen, HTS | Clostridium difficile clinical isolate growth, OD600, 24 h; hits give low values | growth activity, negative = inhibition, % at 16 µg/mL (by protocol) | 86,000 tested, 0.25% active | AID 1259249, 2017;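 active means mean growth activity at or below -80% and every replicate also at or below -80%; inconclusive means mean at or below -80% but some replicate above -80%; inactive means mean growth activity above -80%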
T cruzi growth-2: T. cruzi intracellular proliferation inhibitors, confirmation, cell-based, NIH3T3 host, beta-gal parasite, luminescence, cherry-pick | T. cruzi beta-gal in NIH3T3, GalScreen luminescence, 90 h | shares compounds with T cruzi growth-1 | 5,600 tested, 72% active | AID 651739, 2012 | inhibition, % at 8.35 µM;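 active means mean replicate inhibition above about 95% and at least 55% of replicates individually reaching it, limit read from the data; inconclusive means only one of the two criteria is met; inactive means neither criterion is met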
T cruzi growth-3: inhibitors of intracellular T. cruzi replication, confirmation, NIH3T3 host cells, beta-gal parasites, cherry-pick, set 2 | shares compounds with T cruzi growth-1 | T. cruzi beta-gal in NIH3T3, GalScreen luminescence, 90 h | inhibition, % at 2.09 µM | 5,600 tested, 21% active | AID 651740, 2012;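 active means mean inhibition above about 95%, with at least 55% of replicates also reaching it, limit read from the data; inconclusive means meets just one of the two conditions; inactive means meets neither condition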
3T3 cytotox: cytotoxicity in mouse NIH/3T3 fibroblasts, confirmation, cytotoxicity control for T. cruzi proliferation inhibitor project, cell-based, cherry-pick, single point | 5,600 tested, 14% active | shares compounds with T cruzi growth-1 | NIH/3T3 viability, CellTiter-Glo ATP luminescence, 90 h | cytotoxicity (signal decrease), % at 8.35 µM;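 active means mean signal decrease across replicates above about 35% based on untreated-well scatter, with enough replicates individually passing, limit read from the data; inconclusive means no rule stated though some were filed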
3T3 cytotox 2: NIH/3T3 fibroblast cytotoxicity, confirmation, cytotoxicity control, cell-based, cherry-pick, single point, set 2. shares compounds with T cruzi growth-1. NIH/3T3 viability, CellTiter-Glo ATP luminescence, 90 h. inhibition, % at 24.9 µM. 5,600 tested, 56% active. AID 651744, 2012;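 active means mean loss of cell viability signal at or above a set limit, and enough replicates individually reaching it; inconclusive means meets only the mean limit or only the replicate share; inactive means meets neither condition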
A number is an active result.

`Cc1noc(C)c1S(=O)(=O)Nc1ccc2c(c1)CC(=O)N([C@@H](C)CO)C[C@@H](C)[C@H](CN(C)S(=O)(=O)c1c(C)noc1C)O2` gave Pf Dd2 inh inactive, T cruzi growth-1 inactive and C diff growth inactive.
Screening Cc1noc(C)c1S(=O)(=O)Nc1ccc2c(c1)C(=O)N([C@@H](C)CO)C[C@H](C)[C@H](CN(C)S(=O)(=O)c1ccc(Cl)cc1)OCCCC[C@@H](C)O2 returned Pf Dd2 inh inactive, T cruzi growth-1 inactive and C diff growth inactive.
CCCN(C)C[C@H]1Oc2cc(C#Cc3ccccn3)ccc2S(=O)(=O)N([C@@H](C)CO)C[C@H]1C was read as Pf Dd2 inh inactive, T cruzi growth-1 inactive and C diff growth inactive.
C[C@@H]1CN([C@H](C)CO)S(=O)(=O)c2ccc(Br)cc2O[C@H]1CN(C)S(=O)(=O)c1ccc(F)cc1 was read as Pf Dd2 inh inactive, T cruzi growth-1 96.6, C diff growth inactive, T cruzi growth-2 113.3, T cruzi growth-3 inactive, 3T3 cytotox inactive and 3T3 cytotox 2 61.2.
For C[C@H](CO)N1C[C@H](C)[C@H](CN(C)Cc2ccc(C(F)(F)F)cc2)Oc2c(NC(=O)C3CCCCC3)cccc2C1=O the results were Pf Dd2 inh inactive, T cruzi growth-1 inactive and C diff growth inactive.
CCC(=O)N(C)C[C@@H]1Oc2cc(-c3cccc(OC)c3)ccc2S(=O)(=O)N([C@H](C)CO)C[C@H]1C was read as Pf Dd2 inh inactive, T cruzi growth-1 inactive and C diff growth inactive.
Screening C[C@@H]1CN([C@@H](C)CO)C(=O)c2cc(NC(=O)Nc3ccc(C(F)(F)F)cc3)ccc2O[C@@H](C)CCCCO[C@H]1CN(C)S(=O)(=O)c1ccc(Cl)cc1 returned Pf Dd2 inh inactive, T cruzi growth-1 103, C diff growth inactive, T cruzi growth-2 110, T cruzi growth-3 109, 3T3 cytotox inactive and 3T3 cytotox 2 inactive.
For C[C@H](CO)N1C[C@H](C)[C@H](CN(C)CC2CCCCC2)Oc2ccc(NC(=O)Nc3ccc(C(F)(F)F)cc3)cc2C1=O the results were Pf Dd2 inh inactive, T cruzi growth-1 inactive and C diff growth inactive.
CCCC#Cc1ccc([C@@H]2[C@@H](CO)N3CCCCN(S(=O)(=O)c4ccccc4C)C[C@@H]23)cc1 was read as Pf Dd2 inh inactive, T cruzi growth-1 116, C diff growth inactive, T cruzi growth-2 98, T cruzi growth-3 inactive, 3T3 cytotox inactive and 3T3 cytotox 2 102.
Screening COc1ccc(S(=O)(=O)N(C)C[C@H]2OCCCC[C@H](C)Oc3ccc(NC(=O)NC(C)C)cc3C(=O)N([C@@H](C)CO)C[C@H]2C)cc1 returned T cruzi growth-1 inactive and C diff growth inactive.
Screening CC(=O)N(C)C[C@H]1Oc2ncc(C3=CCCC3)cc2C(=O)N([C@@H](C)CO)C[C@H]1C returned Pf Dd2 inh inactive, T cruzi growth-1 inactive and C diff growth inactive.
Screening NCC[C@H]1CC[C@H](NC(=O)c2ccccc2F)[C@H](CO)O1 returned Pf Dd2 inh inactive, T cruzi growth-1 inactive and C diff growth inactive.
For C[C@@H]1CN([C@H](C)CO)C(=O)Cc2cc(NC(=O)Nc3cccc4ccccc34)ccc2O[C@H]1CN(C)C the results were Pf Dd2 inh inactive and C diff growth inactive.
Screening CC(C)CC#Cc1ccc([C@H]2[C@H]3CN(S(=O)(=O)c4ccc(F)cc4)CCCCN3[C@H]2CO)cc1 returned Pf Dd2 inh inactive, T cruzi growth-1 116, C diff growth inactive, T cruzi growth-2 111, T cruzi growth-3 inactive, 3T3 cytotox inactive and 3T3 cytotox 2 inactive.
`COc1ccc(S(=O)(=O)Nc2ccc3c(c2)C(=O)N([C@H](C)CO)C[C@H](C)[C@H](CN(C)C(=O)Nc2ccc(C(F)(F)F)cc2)OCCCC[C@@H](C)O3)cc1` gave Pf Dd2 inh inactive, T cruzi growth-1 108, C diff growth inactive, T cruzi growth-2 104, T cruzi growth-3 inactive, 3T3 cytotox inactive and 3T3 cytotox 2 inconclusive.
Screening COc1ccc(C#Cc2ccc3c(c2)[C@]2(C(=O)N3)[C@H](c3ccc(O)cc3)N3[C@H](c4ccccc4)[C@H](c4ccccc4)OC(=O)[C@H]3[C@@H]2C(=O)N2CCCCCCC2)cc1 returned C diff growth inactive.
Screening O=C(Nc1ccccc1)N1CCCCN2[C@H](C1)[C@H](c1ccc(C#Cc3ccccc3)cc1)[C@@H]2CO returned Pf Dd2 inh inactive, T cruzi growth-1 106, C diff growth inactive, T cruzi growth-2 104, T cruzi growth-3 inactive, 3T3 cytotox inactive and 3T3 cytotox 2 39.
For O=S(=O)(c1ccccc1)N1CC[C@H]2[C@H](CO)Nc3ccc(-c4ccccc4F)cc3[C@H]21 the results were Pf Dd2 inh inactive, T cruzi growth-1 101.7, C diff growth inactive, T cruzi growth-2 101.5, T cruzi growth-3 inactive, 3T3 cytotox 59.3 and 3T3 cytotox 2 67.3.
For C[C@@H]1CN([C@H](C)CO)S(=O)(=O)c2ccc(C#C[C@@H](C)O)cc2O[C@@H]1CN(C)Cc1ccncc1 the results were Pf Dd2 inh inactive, T cruzi growth-1 inactive and C diff growth inactive.
For COc1ccc(NC(=O)Nc2ccc3c(c2)[C@@H]2C[C@H](CC(=O)NCCc4ccccc4)O[C@H](CO)[C@@H]2O3)cc1 the results were Pf Dd2 inh inactive, T cruzi growth-1 159.3, C diff growth inactive, T cruzi growth-2 105.2, T cruzi growth-3 100.7, 3T3 cytotox inactive and 3T3 cytotox 2 inactive.
COc1ccc(NC(=O)Nc2cccc3c2O[C@@H](CN(C)Cc2ccc(C(=O)Nc4ccccc4N)cc2)[C@@H](C)CN([C@H](C)CO)C3=O)cc1 was read as Pf Dd2 inh inactive and C diff growth inactive.
For O=C(C[C@@H]1CC[C@@H](NC(=O)C2CCC2)[C@H](CO)O1)Nc1nccs1 the results were Pf Dd2 inh inactive, T cruzi growth-1 inactive and C diff growth inactive.
For Cc1ccc(S(=O)(=O)Nc2cccc3c2O[C@H](CN(C)C(=O)NC2CCCCC2)[C@@H](C)CN([C@@H](C)CO)C3=O)cc1 the results were Pf Dd2 inh inactive, T cruzi growth-1 inactive and C diff growth inactive.
For C[C@H]1CN([C@@H](C)CO)S(=O)(=O)c2ccc(-c3ccc(C#N)cc3)cc2O[C@@H]1CN(C)C(=O)Nc1cc(F)ccc1F the results were Pf Dd2 inh inactive, T cruzi growth-1 108.1, C diff growth inactive, T cruzi growth-2 inactive, T cruzi growth-3 inactive, 3T3 cytotox inactive and 3T3 cytotox 2 75.5.
`N#Cc1ccc(-c2ccc([C@@H]3[C@H](CO)N4CCCCN(C(=O)Nc5ccc(F)cc5)C[C@@H]34)cc2)cc1` gave Pf Dd2 inh inactive, T cruzi growth-1 inactive and C diff growth inactive.
Screening CNC[C@H]1Oc2ncc(Br)cc2C(=O)N([C@H](C)CO)C[C@H]1C returned Pf Dd2 inh inactive and C diff growth inactive.

Source: PubChem BioAssay
